Screen size: about 310,000 compounds; about 14,000 (4.5%) showed an effect of 50% or more. The effect is printed as a negative number. What follows is part of a selection rich in strong results, with near analogues and random picks from the rest.
Target: human ether-à-go-go-related gene (hERG) potassium channel (human, UniProt Q12809)
Experiment: primary screen, population patch clamp on CHO cells stably expressing hERG; higher = less effect of the substance
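Note: peak tail current of the secondary pulse compared with the same well before compound.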

human ether-à-go-go-related gene (hERG) potassium channel, sequence (Q12809 whole entry, looked up): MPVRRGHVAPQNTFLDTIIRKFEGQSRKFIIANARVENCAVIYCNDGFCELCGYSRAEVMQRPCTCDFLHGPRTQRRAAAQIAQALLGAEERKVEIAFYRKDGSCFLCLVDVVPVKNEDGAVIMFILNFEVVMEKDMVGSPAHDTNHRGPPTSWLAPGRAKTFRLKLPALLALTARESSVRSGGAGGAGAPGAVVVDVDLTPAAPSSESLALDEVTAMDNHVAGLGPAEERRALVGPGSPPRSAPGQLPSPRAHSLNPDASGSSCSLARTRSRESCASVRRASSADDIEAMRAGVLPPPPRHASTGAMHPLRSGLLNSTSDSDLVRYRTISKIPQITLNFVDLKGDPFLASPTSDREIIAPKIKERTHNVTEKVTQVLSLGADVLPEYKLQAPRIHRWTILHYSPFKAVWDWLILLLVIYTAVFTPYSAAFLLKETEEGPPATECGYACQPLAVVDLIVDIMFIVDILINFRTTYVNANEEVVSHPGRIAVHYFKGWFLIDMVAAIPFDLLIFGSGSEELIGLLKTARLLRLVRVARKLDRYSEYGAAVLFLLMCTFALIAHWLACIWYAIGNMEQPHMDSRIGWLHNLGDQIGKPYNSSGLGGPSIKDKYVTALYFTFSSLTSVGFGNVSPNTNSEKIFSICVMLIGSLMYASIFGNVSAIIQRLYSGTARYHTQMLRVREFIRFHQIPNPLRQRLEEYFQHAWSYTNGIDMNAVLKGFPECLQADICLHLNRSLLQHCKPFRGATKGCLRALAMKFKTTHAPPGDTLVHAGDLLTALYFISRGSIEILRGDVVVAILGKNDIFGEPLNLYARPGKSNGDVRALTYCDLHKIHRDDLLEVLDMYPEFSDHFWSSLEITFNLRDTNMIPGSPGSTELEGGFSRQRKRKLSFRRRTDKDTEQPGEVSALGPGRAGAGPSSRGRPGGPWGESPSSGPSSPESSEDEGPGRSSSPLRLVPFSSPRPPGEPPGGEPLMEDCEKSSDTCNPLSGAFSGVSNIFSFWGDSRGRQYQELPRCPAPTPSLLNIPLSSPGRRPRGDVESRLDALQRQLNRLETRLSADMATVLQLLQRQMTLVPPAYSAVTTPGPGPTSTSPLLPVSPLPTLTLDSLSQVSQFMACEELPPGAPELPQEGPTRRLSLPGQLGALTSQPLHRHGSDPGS

| Structure (SMILES) | hERG current change (%, negative = inhibition) at 10uM [%] |
| --- | --- |
| Cc1ccc(S(=O)(=O)Nc2ccc3[nH]ccc3c2)cc1 | -9.71 |
| O=C(NCCc1ccccc1)c1ccccc1F | 24.5 |
| Cc1cc(N2CCCC(C(=O)Nc3cccc(Cl)c3)C2)n2ncnc2n1 (centres unmarked) | -38 |
| CN(CC(=O)Nc1ccccc1Cl)C(=O)C1CCN(C(=O)c2ccc(F)cc2)CC1 | -20.9 |
| O=C(Nc1ccc(Oc2ccccc2)nc1)C1CCN(Cc2ccco2)CC1 | -30.8 |
| CCc1nc(SCC(=O)Nc2nnc(CC)s2)c2c(C)c(C)sc2n1 | 8.99 |
| COc1ccc(CNc2ccc3c(c2)ncn3-c2ccccc2OC)cc1 | -23 |
| Cc1ccc(C(=O)N2CCCC(C(=O)c3ccc(Oc4ccccc4)cc3)C2)cn1 (centres unmarked) | -41 |
| C=CCOc1ccccc1CNc1cccc(F)c1 | 14.2 |
| Nc1ccc2nc(-c3ccccc3)[nH]c2c1 | 6.5 |
| CCN1C(=O)c2cccc3c(NC(=O)c4ccc(OC)c(OC)c4)ccc1c23 | -68.3 |
| C=CCOc1ccccc1CN1CCC(n2nccc2NC(=O)C2CCOC2)CC1 (centres unmarked) | -21.5 |
| COc1cccc(NC(=O)c2ccc3c(c2)N(CC(=O)N2CCOCC2)C(=O)C(C)(C)O3)c1 | -5.35 |
| COCCCNC(=S)N1CCN(c2ccc([N+](=O)[O-])cc2)CC1 | -68 |
| Cc1ccc(SCCN2CCC(NC(=O)OCc3ccccc3)CCC2=O)cc1 (centres unmarked) | -50.1 |
| O=C(NNc1ccc(Cl)cc1)C1CCC1 | 16.6 |
| CC(=O)c1cccc(-n2nnnc2SCC(=O)Nc2cccc(NC(=O)c3ccco3)c2)c1 | -60.7 |
| CCOC(=O)c1c(NC(=O)CSc2nnc(CNc3ccc(OC)cc3)n2C)sc(C)c1C | -21.7 |
| CCn1cc(CN2CCC(C(=O)Nc3cccc(-c4cccc(F)c4)c3)CC2)cn1 | -66.4 |
| COC(=O)CCCNC(=O)c1ccc(OC2CCN(CCc3ccccc3)CC2)cc1 | -47.7 |
| CCCCCCc1cc2cc(C(=O)NC)c(=N)oc2cc1O | -7.38 |
| COc1cccc(OC)c1C(=O)Nc1cccc(-n2cnnn2)c1 | 15.7 |

| Structure (SMILES) | hERG current change (%, negative = inhibition) at 10uM [%] |
| --- | --- |
| COc1ccc(NC(=S)N2CCN(Cc3cccc(F)c3)CC2)c(OC)c1 | -6.36 |
| O=C(/C=C/c1ccc(F)cc1)NC(=S)Nc1ccccc1 | 4.35 |
| O=C(NCCCN1CCOCC1)c1cc(S(=O)(=O)N2CCN(c3ccccc3)CC2)ccc1Cl | -76.6 |
| CCOc1cc(-c2ccc(N)c(OCC)c2)ccc1N | -10.2 |
| Cl.O[Si](CCCN1CCCCC1)(c1ccc(F)cc1)C1CCCCC1 (centres unmarked) | -54.3 |
| CCOC(=O)c1sc(NC(=O)c2ccc(C)o2)nc1C | -5.35 |
| COc1ccc(S(=O)(=O)N(CCCN2CCOCC2)Cc2ccc(OC)c(OC)c2)cc1 | -39.9 |
| Cc1cc(=O)[nH]c(N/N=C/c2c(C)oc3ccccc23)n1 | -0.943 |
| COC(=O)c1ccc(Oc2cc(C)nc(-n3nc(C)cc3C)n2)cc1 | -22.4 |
| CCOc1ccc(S(=O)(=O)NC(Cc2cnc[nH]2)C(=O)O)cc1 (centres unmarked) | 18.5 |
| Cc1cccc(C(CC(=O)N2CCCCC2)c2ccccc2)c1O (centres unmarked) | -34.2 |
| COc1ccc(NC2CCCN(Cc3cccc4cnccc34)C2)cc1 (centres unmarked) | -18.5 |
| CN(C)CCn1c(=O)n(Cc2ccccc2)c(=O)c2c3c(sc21)CCCCC3 | -3.31 |
| COc1cc(NC(=O)CN(C)S(=O)(=O)c2ccc(C)cc2)cc(OC)c1 | -19.9 |
| O=C(NCc1ccco1)/C(=C/C=C\c1ccccc1)NC(=O)c1ccc(Br)o1 | -59.6 |
| CCC1CCCCN1CCn1c(=S)[nH]c2cc(OC)c(OC)cc2c1=O (centres unmarked) | -25.4 |
| Cc1cc(NCCN2CCOCC2)n2nc(C)c(-c3ccc(Cl)cc3)c2n1 | -50.2 |
| CCN(CC)S(=O)(=O)c1ccc(OC)c(NC(=O)c2cccc(C)c2[N+](=O)[O-])c1 | -14.5 |
| O=c1[nH]nc(Sc2ncnc3sccc23)n1CCc1ccccc1 | -18.3 |
| CCOC(=O)c1[nH]c2ccc(OC)cc2c1NC(=O)CCN1CCSCC1 | -5.8 |
| O=C1c2ccccc2C(=O)N1CCCCN(C(=O)c1ccc([N+](=O)[O-])cc1)c1ccc(Cl)cc1 | -3.93 |
| COc1ccccc1NC(=O)N(CCN1CCOCC1)Cc1cc2cc(C)cc(C)c2[nH]c1=O | -33.2 |

| Structure (SMILES) | hERG current change (%, negative = inhibition) at 10uM [%] |
| --- | --- |
| Cc1c(NC(=O)COC(=O)C2CC3C=CC2C3)c(=O)n(-c2ccccc2)n1C (centres unmarked) | 13.2 |
| OC1CCN(Cc2cccc(Oc3ccccc3)c2)CC1 | 6.4 |
| Cc1csc(SCC(=O)Nc2sccc2C#N)n1 | -0.612 |
| CCOC(=O)N1CCC(=NNC(=O)c2ccc(O)cc2)CC1 | 4.27 |
| COc1ccc(C(=O)N2CCN(c3nc(C4CC4)nc4sc(C)c(C)c34)CC2)cc1.Cl | -23.8 |
| CCOc1ccc(C(=O)NC(=S)Nc2ccccn2)cc1[N+](=O)[O-] | -2.48 |
| COc1cc(C(=O)N2CCN(C(=O)C(Cc3cc(C)ccc3C)NC(C)=O)CC2)cc(OC)c1OC (centres unmarked) | -14.4 |
| COC(=O)c1c(NC(=O)COC(=O)c2ccc(NC(=O)CC#N)cc2)sc2c1CCCCC2 | 17.6 |
| CCOc1cc(-c2sc(Nc3cc(C)ccc3OC)n[n+]2-c2ccccc2)ccc1OC.[Cl-] | -68.7 |
| CCCCN(C(=O)c1ccc2c(c1)S(=O)(=O)N=C1CCCCCN12)c1c(N)n(CCCC)c(=O)[nH]c1=O | 8.23 |
| CN1CCCC(OC(=O)c2ccc(S(=O)(=O)N(C)C)cc2)C1.Cl (centres unmarked) | 8.58 |
| CC(=O)NC(Cc1ccc(F)c(F)c1)C(=O)NC1CCN(c2nnnn2-c2ccccc2)CC1 (centres unmarked) | -54.6 |
| COC(=O)C1=C(c2ccc(OC(F)(F)F)cc2)C[C@@H]2CC[C@H]1N2C(=O)NCCNC(C)=O | 2.65 |
| Cl.OC(COc1ccccc1)CN1CCN(Cc2ccc3c(c2)OCO3)CC1 (centres unmarked) | -60.5 |
| CCOC(=O)c1sc(SCC(=O)Nc2ccc(N(C)C)cc2)nc1N | -13 |
| Cc1cc(C)cc(-n2cnc3cc(C(=O)O)ccc32)c1 | 2.82 |
| Cc1cc(C)c2nc(NNC(=O)c3cc(-c4cccs4)nc4ccccc34)sc2c1 | 18.3 |
| CCc1ccc(-c2cn3nc(C)c(C)nc3n2)cc1 | -50.8 |
| CCOc1ccc(Br)cc1C(=O)N/N=C/c1cccnc1 | 1.64 |
| CC(C)(C)C(=O)N1CCN(c2ncnc3scc(-c4ccccc4)c23)CC1 | -30 |
| Cc1cc(-c2ccccc2)nc2cc(C(=O)NCc3ccco3)nn12 | -55.9 |
